# PubChem BioAssay (Tox21)
# Records with an inconclusive call do not appear. A call without a number means that no potency is given here. The source made the active and inactive calls. Unless noted, calls follow the shape of the dose curve; as a rule, active = well fitted curve in the direction sought with a large enough effect in the repeat runs; inconclusive = weak or mixed curves; inactive = no such curve, though single readings can be large; an effect the other way counts as inactive or inconclusive.
# How the values were obtained:
# [1] = qHTS assay to identify small molecule antagonists of the glucocorticoid receptor (GR) signaling pathway - cell viability counter screen (AID 720693); also: nearly all actives have a fitted effect of over 55% in size; also: potency is read from the fitted curve at half-maximal effect
# [2] = qHTS assay for identifying genotoxic compounds that show differential cytotoxicity against isogenic chicken DT40 cell lines with known DNA damage response pathways - wild type cell line (AID 743012); also: nearly all actives have a fitted effect of over 60% in size; also: potency is read from the fitted curve at half-maximal effect
# Summary of the method: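 Using parental DT40 (300 cells/well), compounds delivered in DMSO incubate 40 h at 37 C/5% CO2. CellTiter-Glo reagent then stands 30 min at room temperature, and luminescence gives cell viability.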
# [3] = qHTS assay for identifying genotoxic compounds that show differential cytotoxicity against isogenic chicken DT40 cell lines with known DNA damage response pathways - Rev3 mutant cell line (AID 743014); also: nearly all actives have a fitted effect of over 55% in size; also: potency is read from the fitted curve at half-maximal effect
# [4] = qHTS assay for identifying genotoxic compounds that show differential cytotoxicity against isogenic chicken DT40 cell lines with known DNA damage response pathways - Rad54/Ku70 mutant cell line (AID 743015); also: nearly all actives have a fitted effect of over 60% in size; also: potency is read from the fitted curve at half-maximal effect
# [5] = qHTS assay to identify small molecule antagonists of the androgen receptor (AR) signaling pathway - cell viability counter screen (AID 743033; also: nearly all actives have a fitted effect of over 45% in size)
# [6] = qHTS assay to identify small molecule antagonists of the androgen receptor (AR) signaling pathway using the MDA cell line - cell viability counter screen (AID 743041; also: nearly all actives have a fitted effect of over 45% in size; also: potency is read from the fitted curve at half-maximal effect)
# Summary of the method: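 R1881-driven MDA-kb2 AR-luc cells, 3,000/well, were dosed with library compounds for 16 h; cell health came from CellTiter-Fluor fluorescence in the reporter wells.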
# [7] = qHTS assay to identify small molecule antagonists of the thyroid receptor (TR) signaling pathway - cell viability counter screen (AID 743064); also: nearly all actives have a fitted effect of over 50% in size; also: potency is read from the fitted curve at half-maximal effect
# Summary of the method: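 Compounds were tested on GH3.TRE-Luc cells in the presence of T3 at 1 nM final. Following 23.5 h at 37 °C, cell viability was quantified by CellTiter-Fluor.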
# [8] = target: Estrogen receptor (Homo sapiens) (UniProt P03372); assay: qHTS assay to identify small molecule antagonists of the estrogen receptor alpha (ER-alpha) signaling pathway (AID 743069; active = well fitted curve in the direction sought with a large enough effect in the signal ratio in the repeat runs, not every such curve was filed as active; the % refers to the signal ratio)
# Summary of the method: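 Compound effects are measured against 17beta-estradiol stimulation in HEK293 cells with a UAS-controlled beta-lactamase reporter for ER-alpha. Exposure lasts 18 hr at 37C; LiveBLAzer B/G FRET substrate follows for 2 hr at room temperature.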
# [9] = qHTS assay to identify small molecule antagonists of the estrogen receptor alpha (ER-alpha) signaling pathway - cell viability counter screen (AID 743074; calls by dose curve;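 also: HEK293 cells carrying ER-alpha-UAS-bla reporter stimulated with 17beta-estradiol; nearly all actives have a fitted effect of over 45% in size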)
# [10] = target: Estrogen receptor (Homo sapiens) (UniProt P03372); assay: qHTS assay to identify small molecule agonists of the estrogen receptor alpha (ER-alpha) signaling pathway (AID 743075; calls by dose curve)
# [11] = target: Estrogen receptor (Homo sapiens) (UniProt P03372); assay: qHTS assay to identify small molecule agonists of the estrogen receptor alpha (ER-alpha) signaling pathway using the BG1 cell line (AID 743079); also: nearly all actives have a fitted effect of over 20% in size; also: potency is read from the fitted curve at half-maximal effect
# [12] = qHTS assay to identify small molecule antagonists of the estrogen receptor alpha (ER-alpha) signaling pathway using the BG1 cell line (AID 743080; calls by dose curve;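 also: BG1 cells stimulated with 17beta-estradiol alongside compound; nearly all actives have a fitted effect of over 25% in size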; also: potency is read from the fitted curve at half-maximal effect)
# Summary of the method: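 Luciferase inhibition measured with ONE-Glo after 30 min at RT in BG1Luc4E2 cells given test compounds and 17beta-estradiol for 21.5 h at 37 C; CellTiter-Fluor viability read in the same wells beforehand.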
# [13] = qHTS assay to identify small molecule antagonists of the estrogen receptor alpha (ER-alpha) signaling pathway using the BG1 cell line - cell viability counter screen (AID 743081);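 also: compound given together with 17beta-estradiol as the ER stimulus; series mostly up to about 70 µM; nearly all actives have a fitted effect of over 45% in size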
# [14] = target: Aromatase (Homo sapiens) (UniProt P11511); assay: qHTS assay to identify aromatase inhibitors (AID 743083); also: nearly all actives have a fitted effect of over 55% in size; also: potency is read from the fitted curve at half-maximal effect
# [15] = target: Androgen receptor (Homo sapiens) (UniProt P10275); assay: qHTS assay to identify small molecule agonists of the androgen receptor (AR) signaling pathway using the MDA cell line (AID 743040; also: nearly all actives have a fitted effect of over 20% in size)
# Summary of the method: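 After a 5 h incubation at 37C and 0% CO2, MDA-kb2 reporter cells were dosed with compounds in DMSO and kept 16 h under the same conditions. Luciferase activity was then read as luminescence with ONE-Glo.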
# [16] = system: thyroid hormone receptor (rat, GH3 cells); assay: qHTS assay to identify small molecule agonists of the thyroid receptor (TR) signaling pathway (AID 743066; calls by dose curve)
# [17] = qHTS assay to identify small molecule antagonists of the thyroid receptor (TR) signaling pathway (AID 743065); also: nearly all actives have a fitted effect of over 55% in size; also: potency is read from the fitted curve at half-maximal effect
# Summary of the method: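 Antagonism measured as loss of luciferase signal in GH3 cells stably carrying a TRE-luciferase reporter, co-treated with compound and T3 (1 nM final) for 23.5 h at 37 C. Viability was read in the same well by CellTiter-Fluor.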
# [18] = target: Androgen receptor (Homo sapiens) (UniProt P10275); assay: qHTS assay to identify small molecule agonists of the androgen receptor (AR) signaling pathway (AID 743036; active = well fitted activation curve with a large enough effect in the signal ratio in the repeat runs, with a control signal flat, not every such curve was filed as active; the % refers to the signal ratio)
# Summary of the method: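 Beta-lactamase under UAS control, stably integrated in HEK293 GripTite cells, reports receptor activation. After 16 h compound treatment, cells received FRET substrate for 2 h at room temperature before fluorescence reading.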
# [19] = target: Androgen receptor (Homo sapiens) (UniProt P10275); assay: qHTS assay to identify small molecule antagonists of the androgen receptor (AR) signaling pathway using the MDA cell line (AID 743042; also: nearly all actives have a fitted effect of over 55% in size; also: potency is read from the fitted curve at half-maximal effect)
# Summary of the method: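 Antagonist mode: compounds plus R1881 agonist added to MDA-kb2 AR-luc cells, incubated 16 h at 37C. Luciferase reporter luminescence quantified, with multiplexed CellTiter-Fluor readout for cell viability.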
# [20] = target: Androgen receptor (Homo sapiens) (UniProt P10275); assay: qHTS assay to identify small molecule antagonists of the androgen receptor (AR) signaling pathway (AID 743035; active = well fitted inhibition curve with a large enough effect in the signal ratio in the repeat runs, not every such curve was filed as active; the % refers to the signal ratio)
# Summary of the method: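 Using qHTS, AR-UAS-bla GripTite HEK293 cells received compound, then R1881, and were cultured 16 h at 37C/5% CO2 before a 2 h room-temperature LiveBLAzer B/G FRET substrate step and fluorescence measurement.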
# Sequence of Estrogen receptor (Homo sapiens) (P03372 whole entry, looked up): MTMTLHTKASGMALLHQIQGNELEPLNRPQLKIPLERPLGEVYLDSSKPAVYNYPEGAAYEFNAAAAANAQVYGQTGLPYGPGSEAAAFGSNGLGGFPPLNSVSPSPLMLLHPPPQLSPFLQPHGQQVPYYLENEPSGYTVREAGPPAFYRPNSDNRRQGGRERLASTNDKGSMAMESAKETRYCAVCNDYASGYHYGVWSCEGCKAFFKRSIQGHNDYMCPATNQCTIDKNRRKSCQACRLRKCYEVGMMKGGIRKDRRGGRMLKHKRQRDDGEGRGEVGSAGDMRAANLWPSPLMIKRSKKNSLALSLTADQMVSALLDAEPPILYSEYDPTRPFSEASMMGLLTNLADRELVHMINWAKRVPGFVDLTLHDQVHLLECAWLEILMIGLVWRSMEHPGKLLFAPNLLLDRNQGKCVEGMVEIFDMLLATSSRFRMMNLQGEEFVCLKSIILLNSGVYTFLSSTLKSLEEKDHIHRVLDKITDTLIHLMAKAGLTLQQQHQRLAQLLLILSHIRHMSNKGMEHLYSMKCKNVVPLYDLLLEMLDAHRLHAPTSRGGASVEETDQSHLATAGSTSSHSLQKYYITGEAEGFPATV
# Sequence of Androgen receptor (Homo sapiens) (P10275 whole entry, looked up): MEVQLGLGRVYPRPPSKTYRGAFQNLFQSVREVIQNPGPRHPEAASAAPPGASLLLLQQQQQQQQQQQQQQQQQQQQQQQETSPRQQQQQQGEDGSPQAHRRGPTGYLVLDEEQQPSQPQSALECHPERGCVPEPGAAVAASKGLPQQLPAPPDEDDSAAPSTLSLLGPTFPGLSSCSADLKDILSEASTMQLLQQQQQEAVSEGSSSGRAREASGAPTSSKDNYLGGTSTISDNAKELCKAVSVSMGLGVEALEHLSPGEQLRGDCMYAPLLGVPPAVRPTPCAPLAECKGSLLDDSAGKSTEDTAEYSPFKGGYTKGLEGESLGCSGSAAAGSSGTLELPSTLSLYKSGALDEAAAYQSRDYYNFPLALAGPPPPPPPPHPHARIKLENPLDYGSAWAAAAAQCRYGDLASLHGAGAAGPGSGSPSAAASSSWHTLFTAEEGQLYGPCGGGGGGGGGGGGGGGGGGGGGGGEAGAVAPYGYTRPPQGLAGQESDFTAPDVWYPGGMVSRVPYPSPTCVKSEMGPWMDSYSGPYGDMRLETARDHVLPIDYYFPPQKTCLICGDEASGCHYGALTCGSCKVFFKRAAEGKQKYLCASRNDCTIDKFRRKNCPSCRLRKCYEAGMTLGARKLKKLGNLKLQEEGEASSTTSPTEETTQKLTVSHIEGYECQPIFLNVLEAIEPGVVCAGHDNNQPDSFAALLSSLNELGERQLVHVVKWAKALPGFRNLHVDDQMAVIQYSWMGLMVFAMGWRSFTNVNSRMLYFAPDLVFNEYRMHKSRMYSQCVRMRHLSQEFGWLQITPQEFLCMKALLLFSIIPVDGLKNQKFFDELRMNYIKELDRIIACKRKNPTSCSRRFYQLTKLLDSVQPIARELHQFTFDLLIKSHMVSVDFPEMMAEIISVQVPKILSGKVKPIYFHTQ
# Sequence of Aromatase (Homo sapiens) (P11511 whole entry, looked up): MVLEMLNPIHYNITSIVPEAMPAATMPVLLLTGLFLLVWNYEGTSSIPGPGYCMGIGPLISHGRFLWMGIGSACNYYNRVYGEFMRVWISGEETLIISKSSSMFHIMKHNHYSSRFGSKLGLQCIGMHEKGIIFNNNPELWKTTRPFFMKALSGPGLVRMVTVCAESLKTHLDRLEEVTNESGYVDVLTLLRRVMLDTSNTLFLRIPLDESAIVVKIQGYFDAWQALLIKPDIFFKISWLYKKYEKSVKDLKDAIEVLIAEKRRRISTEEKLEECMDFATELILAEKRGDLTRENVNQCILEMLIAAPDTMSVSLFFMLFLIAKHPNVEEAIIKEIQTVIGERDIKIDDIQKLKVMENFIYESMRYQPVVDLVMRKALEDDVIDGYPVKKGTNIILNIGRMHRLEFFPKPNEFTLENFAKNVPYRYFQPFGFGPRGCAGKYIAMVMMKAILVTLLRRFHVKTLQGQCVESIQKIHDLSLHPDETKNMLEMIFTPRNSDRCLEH
Structure (SMILES),Potency [1],Potency [2],Potency [3],Potency [4],Potency [5],Potency [6],Potency [7],Potency [8],outcome [9],Potency [10],Potency [11],Potency [12],Potency [13],Potency [14],outcome [15],outcome [16],Potency [17],outcome [18],Potency [19],Potency [20]
CC(O)CN (centres undefined),inactive,inactive,inactive,inactive,inactive,inactive,inactive,inactive,inactive,inactive,inactive,inactive,inactive,inactive,,,,,,
Clc1cccc(C(c2ccc3nc[nH]c3c2)n2ccnc2)c1 (centres undefined),inactive,21.1 µM (active),26.6 µM (active),26.6 µM (active),,inactive,inactive,inactive,,inactive,,11.9 µM (active),inactive,,inactive,inactive,,,,
C[Si](C)(C)O[Si](C)(C)O[Si](C)(C)C,inactive,inactive,inactive,inactive,inactive,inactive,,,inactive,,,,inactive,inactive,,inactive,inactive,,,
CCCCC(CC)COCCC#N (centres undefined),inactive,inactive,inactive,inactive,inactive,,inactive,,inactive,,,,inactive,inactive,,inactive,inactive,,,
CCOc1ccc2c(c1)C(C)CC(C)(C)N2 (centres undefined),inactive,27.3 µM (active),54.5 µM (active),48.6 µM (active),,inactive,inactive,,inactive,,,,inactive,inactive,inactive,inactive,inactive,inactive,inactive,
CC[C@H](NC(C)C)[C@H](O)c1ccc(O)c2[nH]c(=O)ccc12,inactive,inactive,inactive,inactive,,inactive,,inactive,inactive,inactive,inactive,inactive,inactive,inactive,inactive,inactive,,inactive,inactive,inactive
Cc1nc2sccn2c(=O)c1CCN1CCC(=C(c2ccc(F)cc2)c2ccc(F)cc2)CC1,inactive,7.5 µM (active),13.3 µM (active),13.3 µM (active),inactive,,29.8 µM (active),inactive,inactive,inactive,,29.8 µM (active),inactive,inactive,,,26.6 µM (active),,,
CC(=O)CC/C=C(\C)CC/C=C(\C)CC/C=C(\C)CCC=C(C)C,inactive,inactive,inactive,inactive,inactive,inactive,inactive,,inactive,,,,inactive,inactive,,inactive,,,,
CC(C)(Cc1c[nH]c2ccccc12)NCC(O)COc1ccccc1C#N (centres undefined),inactive,9.44 µM (active),13.3 µM (active),16.8 µM (active),inactive,,21.1 µM (active),,inactive,,,,inactive,inactive,,,,,,
Cc1ccc2c(Cl)cc(Cl)c(O)c2n1,23.9 µM (active),1.88 µM (active),2.37 µM (active),1.88 µM (active),,9.44 µM (active),1.19 µM (active),,,,,9.44 µM (active),,13.3 µM (active),inactive,,,,2.66 µM (active),
CCC(C)CCCC(C)(C)O (centres undefined),inactive,inactive,inactive,inactive,inactive,inactive,,,inactive,,,,inactive,inactive,,inactive,inactive,,,
CCCC(=O)OCc1ccccc1,inactive,inactive,inactive,inactive,,inactive,inactive,inactive,inactive,inactive,inactive,inactive,inactive,inactive,,inactive,inactive,,,
O=C(O)c1c2ccccc2cc2ccccc12,inactive,inactive,inactive,inactive,inactive,inactive,,inactive,,inactive,inactive,inactive,inactive,inactive,,inactive,inactive,,,
CCC1=C(C)CN(C(=O)NCCc2ccc(S(=O)(=O)NC(=O)NC3CCC(C)CC3)cc2)C1=O (centres undefined),inactive,inactive,inactive,inactive,,inactive,inactive,inactive,inactive,inactive,inactive,inactive,inactive,inactive,inactive,inactive,inactive,,inactive,inactive
CC(O)C(C)O (centres undefined),inactive,inactive,inactive,inactive,inactive,inactive,,,inactive,,,,inactive,inactive,,,inactive,,,
COc1ccc(/C=C/c2cc(OC)cc(=O)o2)cc1,inactive,inactive,inactive,inactive,inactive,inactive,,inactive,inactive,inactive,0.884 µM (active),,inactive,inactive,,inactive,inactive,,,
CCOC(C)OCC,inactive,inactive,inactive,inactive,inactive,inactive,inactive,,inactive,,,,inactive,inactive,,,,,,
